Assay results reported in PubChem BioAssay AID1159580 (chemical genetic matrix, 2015).
Values joined by “and” are separate entries in the source; they are usually repeats but may differ in a detail not shown here. Equal values may be shown once. Hit rate of the full screen: of about 5,500 compounds, about 2,000 (36%) were called active. Another 18% or so got no clear call; they are omitted. Cut-off read from the data, not from the text of the source: active = normalized growth mostly below about 0.91 (no sharp cut-off); inconclusive = no clear call, values can overlap the other calls; inactive = mostly above about 0.92. This is one part of the list.

Assay: chemical genetic growth profiling, strain panel (AID 1159580);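 note: tested at 20 µM; growth read once vehicle control cultures reached saturation at 30 °C; 1 = growth at the plate median or of vehicle wells; lower values mean less growth of the strain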
Details: S. cerevisiae deletion strains, growth OD

Measured: normalized growth

NS(=O)(=O)c1cc2c(cc1Cl)NC=NS2(=O)=O
inactive: locus YAL013W, strain DEP1, hits give low values 1 | locus YAL021C, strain ccr4, hits give low values 0.984 | locus YAL026C, strain drs2, hits give low values 1.01 | locus YAL030W, strain snc1, hits give low values 1 | locus YAL040C, strain CLN3, hits give low values 1 | locus YBL061C, strain skt5, hits give low values 1 | locus YBR009C, strain hhf1, hits give low values 0.983 | locus YBR021W, strain FUR4, hits give low values 1 | locus YBR023C, strain chs3, hits give low values 1 | locus YBR171W, strain sec66, hits give low values 1 | locus YBR229C, strain ROT2, hits give low values 1 | locus YBR231C, strain swc5, hits give low values 0.973 | locus YBR279W, strain paf1, hits give low values 0.997 | locus YCL011C, strain gbp2, hits give low values 1 | locus YCL016C, strain dcc1, hits give low values 0.999 | locus YCL029C, strain bik1, hits give low values 0.997 | locus YCL061C, strain MRC1 (second series), hits give low values 1 | locus YCL061C, strain MRC1, hits give low values 1.01 | locus YCL069W, strain vba3, hits give low values 1.01 | locus YCR088W, strain abp1, hits give low values 0.995 | locus YDL005C, strain med2, hits give low values 0.997 | locus YDL035C, strain GPR1, hits give low values 1.02 | locus YDL040C, strain nat1, hits give low values 1 | locus YDL074C, strain BRE1, hits give low values 1.01 | locus YDL101C, strain DUN1, hits give low values 1.01 | locus YDL134C, strain PPH21, hits give low values 1 | locus YDL185W, strain tfp1, hits give low values 0.974 | locus YDL192W, strain arf1, hits give low values 1 | locus YDR001C, strain nth1, hits give low values 1.03 | locus YDR069C, strain doa4, hits give low values 1 | locus YDR101C, strain arx1, hits give low values 0.996 | locus YDR137W, strain rgp1, hits give low values 0.999 | locus YDR150W, strain NUM1, hits give low values 1.01 | locus YDR159W, strain sac3, hits give low values 1 | locus YDR162C, strain NBP2, hits give low values 1.02 | locus YDR195W, strain ref2 0.93 | locus YDR297W, strain sur2, hits give low values 1 | locus YDR318W, strain mcm21, hits give low values 1 | locus YDR334W, strain swr1, hits give low values 1 | locus YDR335W, strain msn5, hits give low values 1.02 | locus YDR388W, hits give low values 0.997 | locus YDR392W, strain spt3, hits give low values 1 | locus YDR502C, strain sam2, hits give low values 1.01 | locus YEL003W, strain gim4, hits give low values 0.99 | locus YEL037C, strain rad23, hits give low values 0.999 | locus YEL061C, strain CIN8 (second series), hits give low values 1.02 | locus YEL061C, strain CIN8, hits give low values 1 | locus YER002W, strain NOP16, hits give low values 0.975 | locus YER015W, strain faa2, hits give low values 1.01 | locus YER016W, strain bim1, hits give low values 1.01 | locus YER110C, hits give low values 0.986 | locus YER111C, strain swi4, hits give low values 0.99 | locus YER155C, strain BEM2 (second series), hits give low values 0.963 | locus YER155C, strain BEM2, hits give low values 1 | locus YER167W, strain BCK2, hits give low values 1.03 | locus YFR010W, strain ubp6, hits give low values 1.02 | locus YGL078C, strain dbp3, hits give low values 1 | locus YGL086W, strain mad1, hits give low values 1 | locus YGL167C, strain pmr1, hits give low values 0.993 | locus YGL173C, strain kem1, hits give low values 0.989 | locus YGL227W, strain vid30, hits give low values 0.988 | locus YGL240W, strain doc1, hits give low values 0.988 | locus YGL248W, strain PDE1, hits give low values 1.01 | locus YGL253W, strain hxk2, hits give low values 1.03 | locus YGR078C, strain PAC10, hits give low values 1.01 | locus YGR135W, strain pre9, hits give low values 0.998 | locus YGR229C, strain SMI1, hits give low values 1.02 | locus YGR252W, strain gcn5, hits give low values 1.02 | locus YHR013C, strain ard1, hits give low values 0.966 | locus YHR027C, strain rpn1, hits give low values 1 | locus YHR030C, strain SLT2, hits give low values 1.01 and 0.954 | locus YHR079C, strain IRE1 (second series), hits give low values 1 | locus YHR079C, strain IRE1, hits give low values 0.965 | locus YHR094C, strain hxt1, hits give low values 0.995 | locus YHR129C, strain ARP1, hits give low values 1 | locus YHR142W, strain chs7, hits give low values 1.02 | locus YHR200W, strain rpn10, hits give low values 0.993 | locus YIL066C, strain RNR3, hits give low values 1.02 | locus YIL073C, strain SPO22, hits give low values 1.03 | locus YIL125W, strain kgd1, hits give low values 1 | locus YIR030C, strain dcg1, hits give low values 0.99 | locus YJL092W, strain hpr5, hits give low values 1.01 | locus YJL095W, strain BCK1 (second series), hits give low values 1 | locus YJL095W, strain BCK1, hits give low values 1.02 and 0.975 | locus YJL115W, strain asf1, hits give low values 1.01 | locus YJL129C, strain trk1, hits give low values 1.02 | locus YJL134W, strain LCB3, hits give low values 1 | locus YJL154C, strain vps35, hits give low values 0.989 | locus YJL164C, strain tpk1, hits give low values 1 | locus YJL166W, strain qcr8, hits give low values 0.985 | locus YJL168C, strain set2, hits give low values 0.995 | locus YJL187C, strain SWE1 (second series), hits give low values 1.03 | locus YJL187C, strain SWE1, hits give low values 1.01 | locus YJR043C, strain POL32, hits give low values 0.996 | locus YJR066W, strain TOR1, hits give low values 0.973
